This passage reports growth results from PubChem BioAssay (NCI).

Test systems include DU-145 prostate; K-562 leukemia; MALME-3M melanoma; MDA-MB-231 breast; RXF 393 renal; SF-268 CNS; SF-295 CNS; SF-539 CNS; UACC-257 melanoma; M14 melanoma; HCT-15 colon; HT29 colon; SNB-75 CNS; SNB-19 CNS; U251 CNS; PC-3 prostate; SK-MEL-5 melanoma; UACC-62 melanoma; LOX IMVI melanoma; SK-MEL-28 melanoma.
Experiment in all cases: NCI-60 one-dose screen, 48 h (100 = growth as untreated, 0 = no growth, -100 = all killed)
Details in all cases: 10 µM unless noted

The structures appear in SMILES notation. This is part of a sample that, as a whole, favours compounds with a hit. Of some 83,000 tested, about 20% had one in any assay.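 Plates (96-well) were seeded with cells, treated with compound at one concentration, and incubated for 48 hours before percent growth was determined.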 Unmarked numbers belong to inactive results. The source made the active and inactive calls. The calls were made as follows: active = growth percent below 10; inactive = the rest.

Regarding `COC(=O)c1c(C(=O)OC)c2ccc3c4ccccc4ccc3n2c1C(=O)OC`, the growth with DU-145 prostate was 121%; in the assay on K-562 leukemia it was 117%; in the assay with MALME-3M melanoma, 96%; in the assay on MDA-MB-231 breast, 110%; in the assay on RXF 393 renal, 74.9%; in the assay on SF-268 CNS it was 103%. Besides, the growth is 93.5% in the assay with SF-295 CNS; 99.3% with SF-539 CNS; 101% with UACC-257 melanoma; 102% in the assay on M14 melanoma; 98.1% in the assay with HCT-15 colon; 108% in the assay on HT29 colon. In addition, the growth with SNB-75 CNS was 95.9%; in the assay with SNB-19 CNS, 81.1%; in the assay with U251 CNS it was 97.1%; in the assay on PC-3 prostate, 98.9%; in the assay on SK-MEL-5 melanoma, 98.3%; in the assay on UACC-62 melanoma, 93.6%. Moreover, the growth is 104% with LOX IMVI melanoma and 109% with SK-MEL-28 melanoma.

For the molecule `CN(C)C(=O)c1cc(-c2ccc3ncnc(N4CCc5cc(F)c(Cl)cc54)c3c2)cnc1N`, the growth is 23% in the assay on DU-145 prostate; -21.7% (active) in the assay on K-562 leukemia; -57.7% (active) in the assay with MALME-3M melanoma; -49.2% (active) with MDA-MB-231 breast; -73.7% (active) in the assay on RXF 393 renal; 24.2% with SF-268 CNS. Further, the growth in the assay with SF-295 CNS is -73.1% (active); in the assay on SF-539 CNS, -73.2% (active); in the assay on UACC-257 melanoma it was 4.11% (active); in the assay on M14 melanoma it was -36.7% (active); in the assay on HCT-15 colon it was -70.8% (active); in the assay on HT29 colon, -68.6% (active). Further, the growth in the assay on SNB-75 CNS is -28.8% (active); with SNB-19 CNS, -19.8% (active); in the assay with U251 CNS it was -55.7% (active); with PC-3 prostate it was 0.623% (active); in the assay on SK-MEL-5 melanoma it was -98.9% (active); in the assay with UACC-62 melanoma, -83.7% (active). The growth in the assay with LOX IMVI melanoma was -69.3% (active); in the assay on SK-MEL-28 melanoma it was 0.025% (active).

Regarding `COC(=O)c1cc(C(=O)C(F)(F)F)n2c3ccccc3c3ccccc3c12`, the growth in the assay with DU-145 prostate is 96%; in the assay with K-562 leukemia it was 82.6%; in the assay with MALME-3M melanoma, 104%; with MDA-MB-231 breast, 42.4%; in the assay with RXF 393 renal it was 69.2%; with SF-268 CNS, 83.4%. Besides, the growth is 37.2% in the assay on SF-295 CNS; 67.5% with SF-539 CNS; 110% in the assay on UACC-257 melanoma; 87.6% in the assay with M14 melanoma; 93.8% with HCT-15 colon; 96.1% in the assay on HT29 colon. In addition, the growth with SNB-75 CNS was 6.37% (active); in the assay on SNB-19 CNS, 67.8%; in the assay with U251 CNS, 70.1%; in the assay with PC-3 prostate it was 66.8%; in the assay with SK-MEL-5 melanoma, 95.8%; in the assay on UACC-62 melanoma, 69.3%. Further, the growth in the assay with LOX IMVI melanoma was 77.2%; in the assay with SK-MEL-28 melanoma, 111%.

In the case of `Cc1ccc(Cl)cc1NC(=O)Nc1nc2ccc([N+](=O)[O-])cc2s1`, the growth in the assay on DU-145 prostate is 18.6%; in the assay with K-562 leukemia, 1.86% (active); in the assay with MALME-3M melanoma it was -24.4% (active); in the assay with MDA-MB-231 breast, -42.2% (active); in the assay with RXF 393 renal, -22.7% (active); in the assay on SF-268 CNS it was 27.5%. The growth in the assay with SF-295 CNS is -45.4% (active); in the assay with SF-539 CNS it was -33.9% (active); in the assay on UACC-257 melanoma, -20.9% (active); in the assay on M14 melanoma, -33.5% (active); in the assay on HCT-15 colon it was -4.98% (active); with HT29 colon, -18.9% (active). The growth is -26.6% (active) in the assay on SNB-75 CNS; 7.85% (active) in the assay with SNB-19 CNS; -26.6% (active) in the assay on U251 CNS; 2.69% (active) with PC-3 prostate; -81.1% (active) in the assay with SK-MEL-5 melanoma; -15.4% (active) in the assay on UACC-62 melanoma. The growth is -21.1% (active) with LOX IMVI melanoma and -17% (active) in the assay on SK-MEL-28 melanoma.

`CN(C)c1ccc(/C=C/c2n(Cc3ccc4ccccc4c3)c3ccccc3[n+]2Cc2ccc3ccccc3c2)cc1`: the growth is -43.3% (active) with DU-145 prostate; 2.08% (active) in the assay on K-562 leukemia; -68% (active) in the assay with MALME-3M melanoma; -80.3% (active) in the assay with MDA-MB-231 breast; -74.4% (active) in the assay with RXF 393 renal; -59.1% (active) in the assay on SF-268 CNS. Further, the growth with SF-295 CNS was -98.9% (active); with SF-539 CNS it was -95.3% (active); in the assay with UACC-257 melanoma it was -74.3% (active); with M14 melanoma it was -69.2% (active); in the assay on HCT-15 colon, -84.4% (active); in the assay on HT29 colon, -31.6% (active). In addition, the growth in the assay on SNB-75 CNS is -84.3% (active); in the assay on SNB-19 CNS, -92.5% (active); in the assay on U251 CNS, -67.5% (active); in the assay with PC-3 prostate it was -50.9% (active); in the assay with SK-MEL-5 melanoma, -92.2% (active); with UACC-62 melanoma it was -93.3% (active). Besides, the growth is -95.7% (active) with LOX IMVI melanoma and -76% (active) in the assay with SK-MEL-28 melanoma.

In the case of `CCc1ccc(SC2c3cc(OC)ccc3Oc3nc(N)c(C#N)c(N)c32)cc1` (stereo not given), the growth was 3.29% (active) with DU-145 prostate; 0.578% (active) with K-562 leukemia; -55.2% (active) in the assay with MALME-3M melanoma; -41.4% (active) in the assay with MDA-MB-231 breast; -61.8% (active) with RXF 393 renal; -4.75% (active) in the assay with SF-268 CNS. Besides, the growth was -58.8% (active) in the assay on SF-295 CNS; -62.1% (active) in the assay on SF-539 CNS; -9.43% (active) in the assay on UACC-257 melanoma; -14.1% (active) in the assay on M14 melanoma; -45% (active) in the assay with HCT-15 colon; -60.5% (active) with HT29 colon. Further, the growth is -21.3% (active) in the assay on SNB-75 CNS; 0.536% (active) in the assay on SNB-19 CNS; -13.4% (active) in the assay on U251 CNS; 3.3% (active) in the assay on PC-3 prostate; -95.9% (active) in the assay on SK-MEL-5 melanoma; -80.7% (active) in the assay on UACC-62 melanoma. The growth in the assay on LOX IMVI melanoma was -62.2% (active); with SK-MEL-28 melanoma it was 0.874% (active).

For `C[C@@H](Nc1c(C#N)cnc2ccc(-c3cnc4[nH]ncc4c3)cc12)c1ccccc1`, the growth in the assay with DU-145 prostate is 12.3%; in the assay on K-562 leukemia it was 22.4%; with MALME-3M melanoma, -2.53% (active); in the assay on MDA-MB-231 breast it was 9.96% (active); in the assay with RXF 393 renal it was -15.1% (active); in the assay with SF-268 CNS, 25.7%. The growth is -0.0923% (active) in the assay with SF-295 CNS; 7.78% (active) with SF-539 CNS; 32.5% in the assay on UACC-257 melanoma; 29.9% with M14 melanoma; 8.64% (active) in the assay with HCT-15 colon; 79.5% in the assay with HT29 colon. Further, the growth in the assay on SNB-75 CNS is -26.9% (active); in the assay with SNB-19 CNS, 30.7%; in the assay on U251 CNS it was 23.4%; in the assay on PC-3 prostate it was 13.4%; in the assay on SK-MEL-5 melanoma it was -67.5% (active); in the assay with UACC-62 melanoma, -16% (active). In addition, the growth in the assay with LOX IMVI melanoma was 16%; in the assay on SK-MEL-28 melanoma, 15.4%.
